This is a sample that favours compounds with a hit; in the whole collection about 9.2% have one here.
NPC1 prom act: qHTS Assay for NPC1 Promoter Activators; Potency, µM (top dose mostly 9.22 µM), without a hit: top-dose activation, hits mostly activators; 320,000 tested, 2.4% active; Huh7 NPC1 promoter luciferase reporter, 24 h; also: % of control where 0% means no effect; nearly all actives have a fitted effect of over 60% in size
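Stably transfected Huh7 (NPC1 promoter→luciferase), 1500 cells/well in Opti-MEM + 10% FBS, 2 h settle, then compound 24 h at 37 °C. Luminescence after 10 min with Amplite reagent.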
ELG1 DNA repair: qHTS screen for small molecules that inhibit ELG1-dependent DNA repair in human embryonic kidney (HEK293T) cells expressing luciferase-tagged ELG1; AID 504467, 2011; HEK293T ELG1-luciferase reporter, luminescence, 16 h; DNA damage induced by 5-fluorouridine; Potency, µM (doses to about 46.1 µM), inactives show at the highest dose activity change, negative = inhibition, hits mostly inhibitors; 330,000 tested, 2.3% active; also: % is scaled to controls: 0 for no effect and ±100 for the full control effect; nearly all actives have a fitted effect of over 55% in size
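HEK293T cells expressing luciferase-tagged ELG1 (2,000/well) received 5-Fluorouridine plus compound or DMSO for 16 hr at 37 °C. Luciferase was read by ONE-Glo luminescence after 30 min at room temperature.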
FLuc modulator: qHTS profiling assay for firefly luciferase inhibitor/activator using purifed enzyme and Km concentrations of substrates (counterscreen for miR-21 project); Potency, µM (titrated, usually from 57.5 µM), for the others: at the top dose activity change, negative = inhibition, most hits filed as inhibitors; 360,000 tested, 6.9% active; Luciferin 4-monooxygenase (Photinus pyralis), P08659; purified FLuc, Km substrates, luminescence inhibition; AID 588342, 2011;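 also: plate controls were vehicle for no effect and reference inhibitor for full effect; nearly all actives have a fitted effect of over 55% in size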
Target sequence (P08659 whole entry, looked up): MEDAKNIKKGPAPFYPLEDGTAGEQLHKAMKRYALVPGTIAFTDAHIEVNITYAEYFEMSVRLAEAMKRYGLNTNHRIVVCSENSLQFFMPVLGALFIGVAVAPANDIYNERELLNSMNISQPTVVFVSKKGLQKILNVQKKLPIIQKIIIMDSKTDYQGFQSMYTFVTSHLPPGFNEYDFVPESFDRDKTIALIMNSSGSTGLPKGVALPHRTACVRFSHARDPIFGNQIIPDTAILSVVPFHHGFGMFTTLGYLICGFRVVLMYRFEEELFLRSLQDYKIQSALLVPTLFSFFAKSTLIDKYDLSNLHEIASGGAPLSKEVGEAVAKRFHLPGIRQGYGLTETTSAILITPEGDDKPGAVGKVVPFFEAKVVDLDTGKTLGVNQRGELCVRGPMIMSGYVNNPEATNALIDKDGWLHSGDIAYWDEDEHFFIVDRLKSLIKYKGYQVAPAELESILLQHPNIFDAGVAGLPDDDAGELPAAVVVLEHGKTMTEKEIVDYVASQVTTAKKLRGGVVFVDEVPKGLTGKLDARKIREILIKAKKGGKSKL
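Purified P. pyralis luciferase, 10 nM final, with Km-level 10 uM D-luciferin and 10 uM ATP in 50 mM Tris acetate pH 7.5, 10 mM Mg acetate, 0.01% Tween-20, 0.05% BSA; 6-point qHTS titration about 60 µM downward; luminescence read.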
SMN2 splice enh: qHTS Assay for Enhancers of SMN2 Splice Variant Expression; HEK293 SMN2-luciferase splicing reporter, luminescence, 30-36 h; Potency, µM (top dose mostly 46.1 µM), for the others: top-dose activity change, positive = activation, hits mostly activators; 210,000 tested, 2.8% active; AID 1458, 2008; also: % of control where 0% means no effect; nearly all actives have a fitted effect of over 55% in size
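qHTS luciferase splicing reporter: luminescence rises when SMN2 exon 7 is included in transfected HEK293 cells. Compound exposure lasted 30-36 h at 37C, with 4.5 mM final sodium butyrate as control, followed by a ONE-Glo read.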
Rab9 promoter act: qHTS Assay for Rab9 Promoter Activators; Huh7 Rab9 promoter-luciferase reporter, luminescence, 24 h; Potency, µM (highest dose often 9.22 µM), inactives show top-dose activation, negative = inhibition, hits mostly activators; 320,000 tested, 2.8% active; also: % of control where 0% means no effect; nearly all actives have a fitted effect of over 60% in size
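Huh7 cells stably carrying Rab9 promoter–luciferase reporter, plated 1500 cells/well, compound added after 2 h and incubated 24 h at 37 °C; luciferase luminescence then read after 10 min with detection reagent.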
ELG1 genotox: qHTS screen for small molecules that induce genotoxicity in human embryonic kidney (HEK293T) cells expressing luciferase-tagged ELG1. HEK293T ELG1-luciferase reporter, luminescence, 16 h. Potency, µM (titrated, usually from 46 µM), inactives show at the highest dose activity change, positive = activation, most hits filed as activators. 330,000 tested, 1.3% active; also: % of control where 0% means no effect; nearly all actives have a fitted effect of over 60% in size
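Luminescence read-out: rising ELG1-luciferase signal, reflecting elevated ELG1 protein under genetic stress, flags genotoxic compounds. Cells were treated for 16 hr at 37 °C before ONE-Glo detection.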
* hit, by the source's call; ? = inconclusive; . = not tested or not shown; [ ] = dose if it differs, or a comment. Calls follow the shape of the dose curve; as a rule, active = well fitted curve in the direction sought with a large enough effect; inconclusive = small, poorly fitted or top-dose-only effect, or another doubt; inactive = no such curve, though single readings can be large; an effect the other way counts as inactive or inconclusive. Potency is read from the fitted curve at half-maximal effect.

SMILES	NPC1 prom act	ELG1 DNA repair	FLuc modulator	SMN2 splice enh	Rab9 promoter act	ELG1 genotox
NC(=O)c1ccccc1OCc1nc2ccccc2s1	?	?	3.01µM*	.	?	?
Cc1noc(C)c1CSc1nc2ccccc2s1	-4.3%	?	?	-11.6%	0.6%	?
Cc1ccc(OCCNc2cc(N3CCN(CCO)CC3)ccc2[N+](=O)[O-])cc1C	0.2%	?	23.9µM*	-4.2%	-4.6%	-1.8%
O=C1CCc2cc(S(=O)(=O)NC(C(=O)Nc3cccc(F)c3)c3ccccc3)ccc2N1 (stereo not given)	.	.	-1.1%	6.3%	.	.
C[C@H](CO)N1C[C@H](C)[C@@H](CN(C)C(=O)Nc2ccc3c(c2)OCO3)Oc2ccc(NC(=O)CCN3CCOCC3)cc2C1=O	.	?	.	.	.	0.2%
CCOc1ccc(CN(C)C(=O)Cc2c[nH]c3ccccc23)cc1	-5.1%	-1.9%	-1.9%	.	-2.2%	-6.2%
COC(=O)CCc1sc(Nc2ccc(OC)cc2)nc1-c1ccc(OC)cc1	.	.	-6.9%	-1.5%	.	.
CCNC(=O)NC(=O)C(C)OC(=O)CCCSc1nc2ccccc2s1 (stereo not given)	0.8%	-0.6%	-14.7%	-9.6%	-3.1%	-0.3%
Cc1nc2ccccc2c2oc(C(=O)NCc3ccc4c(c3)OCO4)cc12	-2.3%	?	-2.5%	-42.7%	-0.9%	-8.3%
COc1ccc(C(=O)Nc2cccc(NC(=O)c3ccc(OC)c(OC)c3)n2)cc1OC	2.5%	2.91µM*	8.49µM*	.	7.3%	-2.7%
Cc1cc(C)n2nc(CNS(=O)(=O)c3cccc(Cl)c3)nc2n1	.	.	-3.9%	3.4%	.	.
C/C(=N\NC(=O)c1nc2ccccn2c1C)c1ccco1	?	?	?	262.7%	2.51µM*	?
C#Cc1ccc(CN2CCN(CCCc3ccccc3)C(CCO)C2)cc1 (stereo not given)	1.2%	?	4.7%	.	4.3%	-5.0%
COc1cccc(/C=N\n2c(C)nnc2C)c1OC	1.5%	?	1.3%	.	5.3%	0.7%
Cc1cccc(NC(=O)c2ccc(N(C)C3CCCCC3)c([N+](=O)[O-])c2)n1	25.5%	?	10.7µM*	3.9%	19.8%	-16.1%
COc1ccc(NC(=O)c2cc(-c3ccccc3)nc3c2c(C)nn3-c2ccccc2)c(OC)c1	-10.2%	-26.7%	-0.9%	-6.2%	-0.9%	-2.1%
COc1ccc(-c2cc(C(=O)N/N=C/c3cccnc3)c3cc(C)cc(C)c3n2)cc1	-7.1%	?	7.57µM*	.	-1.9%	-4.8%
O=c1cc(-c2ccc(C(F)(F)F)cc2)oc2ccccc12	.	24.7%	.	.	.	0.2%
COc1ccccc1/C=N/N1C(=O)C(CC(=O)Nc2ccc([N+](=O)[O-])cc2OC)SC1=Nc1cccc(C)c1C (stereo not given)	-12.5%	5.8µM*	-0.2%	-14.7%	-20.8%	-7.2%
COc1cccc(CNS(=O)(=O)c2c(C(=O)N3CCCC3)c(C)n(C)c2C)c1	-6.9%	?	2.3%	.	0.5%	0.3%
CN(C)S(=O)(=O)c1cccc(NC(=O)c2cccc(S(=O)(=O)N3CCc4ccccc43)c2)c1	-13.2%	16.4µM*	.	.	-16.3%	-3.7%
CCOc1ccccc1NC(=O)n1ncc2c(C)cccc21	3.98µM*	?	7.57µM*	.	2.51µM*	4.1%
O=C(NCC(=O)N1CCN(c2ccccc2O)CC1)c1cccs1	3.9%	?	-15.7%	.	24.1%	-0.1%
CSc1ccccc1OCc1cc(C(=O)NCCC2CCCCO2)no1 (stereo not given)	?	?	?	.	14.4%	7.7%
O=C(Nc1ccccc1Cl)c1ccc(Cl)cc1Cl	10.7%	?	13.5µM*	11.0%	25.6%	26.0%
SMILES	NPC1 prom act	ELG1 DNA repair	FLuc modulator	SMN2 splice enh	Rab9 promoter act	ELG1 genotox
O=C1C(Nc2ccccc2)=C/C(=N/S(=O)(=O)c2cccs2)c2ccccc21	-12.4%	6.51µM*	?	-95.5%	-4.6%	-14.0%
COc1ccccc1C(=O)Nc1ccnn1C1CCN(Cc2ccn[nH]2)CC1	-3.2%	0.5%	7.1%	.	17.1%	-2.0%
CNC(=S)Nc1cccc2[nH]ncc12	0.1%	10.3%	0.1%	-4.4%	-6.2%	-0.5%
CCN(CC)C(=O)COc1ccc(/C(C)=N/NC(=O)c2ccccc2Br)cc1	-1.8%	9.0%	-16.3%	-8.9%	0.2%	0.5%
OCCNc1cc(-n2nc(-c3ccccc3)cc2-c2ccccc2)ncn1	0.5%	16.4µM*	-17.5%	-11.9%	1.2%	-1.1%
COc1cccc(-c2nc3c(c(C)nn3-c3ccccc3)c3cc(OC)c(OC)cc23)c1	.	.	-0.8%	1.0%	.	.
Cn1cccc1/C=C1\CCc2ccccc2C1=O	0.355µM*	?	1.51µM*	1µM*	0.126µM*	?
CC(=O)c1ccccc1NC(=O)COC(=O)CCC1CCCC1	.	9.5%	.	.	.	-2.3%
Cc1ccc(OCC(=O)Nc2ccc(S(=O)(=O)N3CCCCC3)cc2)c([N+](=O)[O-])n1	-8.9%	?	-2.2%	-13.4%	0.0%	-10.6%
O=C(NCc1cccnc1)/C(=C/c1ccc(-c2cccc(Cl)c2)o1)S(=O)(=O)c1ccccc1	-29.3%	?	2.0%	-99.3%	-27.4%	-22.1%
O=C(O)CCSc1nnc(-c2ccc(Cl)cc2Cl)o1	.	.	0.849µM*	-30.2%	.	.
CC(=O)c1ccc(NC(=O)COC(=O)c2c3c(nc4ccccc24)/C(=C\c2cccs2)CCC3)cc1	-31.8%	10.3µM*	0.2%	.	-44.1%	-8.5%
O=c1[nH]cc(S(=O)(=O)N2CCOCC2)c(=O)[nH]1	-4.8%	5.6%	-0.1%	.	2.1%	1.0%
COc1ccc2cc(-c3csc(-c4cccnc4)n3)ccc2c1	3.16µM*	?	2.13µM*	12.6µM*	?	12.6µM*
Cc1ccccc1OC(=O)CSc1nnc(-c2ccc(F)cc2)o1	.	.	-1.2%	.	.	.
O=C(CN1CCc2ccccc21)Nc1ccc2c(c1)OCCCO2	?	?	12µM*	.	?	?
COc1ccc(CC(=O)Oc2ccc(C)cc2Br)cc1OC	-6.6%	4.6%	?	.	-1.5%	-5.3%
O=C(Cc1ccc(Cl)cc1)OCc1nnc(-c2ccccc2)o1	-8.0%	7.3%	-16.9%	-4.1%	-2.0%	1.7%
CCc1ccc(/C=C(/C#N)c2nc(-c3ccc(C)cc3)cs2)cc1	.	.	0.5%	6.8%	.	.
COc1cccc(N2CCN(C(=O)c3oc4ccccc4c3NC(=O)Cc3ccc(OC)c(OC)c3)CC2)c1	-5.9%	16.4µM*	-1.4%	.	1.1%	-10.1%
O=C(O)c1ccccc1-c1nc2ccccc2c(=O)n1O	-4.3%	3.7%	1.4%	-1.1%	-5.1%	6.2%
Cc1cc(NC(=O)CCN2C(=O)/C(=C/c3ccccc3F)SC2=S)no1	-2.3%	10.3%	-3.4%	-17.2%	0.5%	1.8%

Compound activity from PubChem BioAssay.
